A selection: hits, their analogues and other compounds. The true share with any hit is near 10%.
ALDH1A1 inh: inhibitors of human aldehyde dehydrogenase 1A1; P00352; Purified ALDH1A1, NADH fluorescence, propionaldehyde substrate; Potency, µM (series often up to 75.3 µM), for inactives: at the top dose activity, negative = inhibition, hits mostly inhibitors; 7.3% of 220,000 active;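 note: potency is the fitted concentration of half-maximal effect; plate controls were no enzyme wells and a reference inhibitor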
Target sequence (P00352 whole entry, looked up): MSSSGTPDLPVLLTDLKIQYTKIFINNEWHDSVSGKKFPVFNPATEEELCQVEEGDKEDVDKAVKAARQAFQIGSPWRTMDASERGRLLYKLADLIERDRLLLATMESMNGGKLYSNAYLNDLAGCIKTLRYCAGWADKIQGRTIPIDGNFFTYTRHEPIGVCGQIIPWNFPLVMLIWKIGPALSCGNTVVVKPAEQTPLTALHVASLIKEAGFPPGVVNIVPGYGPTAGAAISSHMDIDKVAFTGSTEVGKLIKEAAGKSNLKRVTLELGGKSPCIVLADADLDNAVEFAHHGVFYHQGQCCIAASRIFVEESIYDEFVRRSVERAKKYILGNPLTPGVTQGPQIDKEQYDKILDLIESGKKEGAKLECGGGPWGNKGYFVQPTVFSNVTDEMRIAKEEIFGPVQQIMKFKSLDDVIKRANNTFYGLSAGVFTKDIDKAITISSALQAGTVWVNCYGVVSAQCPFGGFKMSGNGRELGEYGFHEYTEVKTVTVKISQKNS
HPGD inh: HPGD (human) dehydrogenase inhibition. Potency, µM, inactives show at the top dose activity change, negative = inhibition, usual class: inhibitors. 4.3% of 150,000 active. purified HPGD, NADH fluorescence kinetic, PGE2 substrate. AID 894; note: potency is the fitted concentration of half-maximal effect
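20 nM HPGD preincubated 15 min at room temperature with compound in 50 mM Tris-HCl pH 8, 0.01% Tween 20. Started with 1 mM NAD+ and 30 uM prostaglandin E2; NADH fluorescence (360/450 nm) read 5 times over 30-s intervals, last minus first.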
KinaseGlo FLuc: counter-screen: inhibitors of Kinase-Glo firefly luciferase | 0.28% of 200,000 active | Q27757 | AID 1379 | Kinase-Glo luciferase, ATP luminescence, 8 min | Potency, µM (series often up to 38.3 µM), without a hit: top-dose activity change, negative = inhibition, actives largely listed as inhibitors; active = well fitted inhibition curve with a large enough effect; inconclusive = small, poorly fitted or top-dose-only effect; note: potency is the fitted concentration of half-maximal effect; nearly all actives have a fitted effect of over 60% in size
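Luminescence was the read-out, taken after 8-minute incubation at ambient temperature. Luciferase turned over luciferin with 10 uM ATP in imidazole pH 7.2 buffer containing KCl, MgCl2, Tween 20 and BSA.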
Lamin A splicing: changes lamin A minigene splicing in HeLa cells | HeLa LMNA splicing GFP/RFP minigene ratio, 48 h | Potency, µM (titrated, usually from 46.1 µM), without a hit: at the highest dose ratio change, negative = inhibition, most hits filed as inhibitors | 0.01% of 200,000 active | AID 1487; active = well fitted inhibition curve with a large enough effect in the signal ratio, with a control signal flat, not every such curve was filed as active; inconclusive = small, poorly fitted or top-dose-only effect, or effect the other way, or a change in a side signal; the % refers to the signal ratio; note: potency is the fitted concentration of half-maximal effect
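S3 HeLa stable clones carrying a lamin A-EGFP splicing minigene plus DsRed2 were seeded at 600 cells/well in Opti-MEM with 2% FBS, pin-dosed and incubated 48 h at 37°C. Acumen cytometry (488 nm) gave the GFP/RFP total-intensity ratio.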
PNC assembly inh: blocks assembly of the perinucleolar compartment. activity change (PNC), negative = inhibition, % at 10 µM. PC3M PTB-GFP, PNC prevalence imaging, 16 h; active compounds read low. 3.1% of 140,000 active;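 active = readout at or below -70, meaning at least 70% loss of cells showing the perinucleolar compartment, a nuclear body marking cancer cells; inconclusive = readout between -30 and a set limit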;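 note: plate controls were DMSO wells for no effect and camptothecin positive control wells for full effect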
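PC3M cells stably expressing PTB-GFP, 750–1000 cells/well, treated 16 h at 37 °C with compound (23 nl of library stock), in duplicate. After paraformaldehyde fixation and Hoechst stain, imaged at 20x; PNC prevalence scored by image analysis.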
Starred values were filed as active, the others as inactive; ? = inconclusive; . = no result shown; [ ] = dose if it differs, or a comment. Unless noted, calls come from the whole dose curve; as a rule, active = well fitted inhibition curve with a large enough effect (not every such curve was filed as active); inconclusive = small, poorly fitted or top-dose-only effect, or another doubt; inactive = no such curve, though single readings can be large or run the other way. Unless noted, % is set by controls: 0 for no effect and ±100 for the full control effect.

SMILES	ALDH1A1 inh	HPGD inh	KinaseGlo FLuc	Lamin A splicing	PNC assembly inh
O=C(NC(Cc1ccccc1)c1nc2ccccc2[nH]1)C1CC(=O)N(c2ccc3c(c2)OCCO3)C1 (stereo not drawn)	10µM*	-13.2%	-6.7%	0.0%	-18.5
CC/C(=N/Nc1ccccc1C)c1cnnc(SC)n1	7.94µM*	-21.5%	-6.9%	?	16.5
O=C(NC(=S)Nc1cccc(Cl)c1N1CCCCC1)c1ccco1	?	-10.9%	0.4%	8.1%	?
O=C(c1ccc(C#CC2(O)CCCCC2)cc1)N1CCN(C(c2ccccc2)c2ccccc2)CC1	25.1µM*	-15.9%	1.8%	?	9.7
NC(=O)c1nn(-c2ccc(Oc3ccccc3)cc2)c(=O)cc1O	2.1%	.	-2.1%	.	.
COc1ccc(CC(=O)Nc2cccc(C)n2)cc1OC	-1.3%	-1.0%	-3.6%	?	-80.9*
CCc1nn2c(N(C)CCO)cc(C)nc2c1-c1ccc(F)cc1	5.8%	.	5.1%	-10.1%[46 µM]	.
Cc1cccc(NC(=O)NCc2ccc3c(c2)cc(C)n3C)c1	-8.6%	-17.1%	-0.7%	-4.0%	-108.4*
CCCCCCC1=Cc2cc(OC)c(OC)cc2C(C2(C(=O)OCC)CCCC2=O)O1 (stereo not drawn)	3.5%[13.5 µM]	.	.	.	.
COc1ccc(NS(=O)(=O)c2cnc(N)nc2)cc1Cl	.	.	.	-7.5%[46 µM]	.
C=CCNC(=O)N1CCc2nc(-c3ccccc3)c3c(c2C1)CO[C@@H](C)C3	-4.6%[13.5 µM]	7.0%	-4.5%[7.66 µM]	0.2%[9.22 µM]	.
Cc1ccc(C(=O)CSc2ccccn2)cc1	?	?	-2.0%	9.3%	14.4
O=[N+]([O-])c1ccc(CS(=O)Cc2ccccc2)cc1 (stereo not drawn)	-2.3%[13.5 µM]	1.6%	-2.7%[7.66 µM]	.	.
COc1ccc2c(c1)N(CC[C@H]1CCCCN1C)c1ccccc1S2	10.5%[13.5 µM]	-7.9%	-2.8%[7.66 µM]	.	.
Cc1cc(Nc2cc(F)ccc2C)nc(-n2nc(C)cc2C)n1	.	.	.	-2.6%[46 µM]	.
CC(C)CCNC(=O)CN1C(=O)c2cccnc2Sc2ccccc21	.	.	.	-4.0%[46 µM]	.
CC(=O)c1cnc2n(c1=O)CCS2	9.5%	.	5.5%	15.1%[46 µM]	.
Cc1ccc(-c2cc(NC(=O)CCl)n(-c3ccccc3)n2)cc1	0.501µM*	-9.8%	-4.6%	?	?
Cc1ccc(-c2csc(NC(=O)c3cccc(S(=O)(=O)N4CCN(C)CC4)c3)n2)cc1	2.51µM*	-27.3%	-8.1%	?	6.9
O=S(=O)(NC(=S)NC1CCCCC1)c1cccs1	5.62µM*	.	3.1%	.	.
Cc1cc(=O)n(Cc2c(F)cccc2Cl)c2c1c(C)nn2C	.	.	.	-11.4%[46 µM]	.
Cc1ccc(NC(=S)c2nc3ccccc3[nH]2)c(C)c1	?	31.6µM*	-13.8%	4.1%	15.1
O=C(/C=C/NNC(=O)c1ccccc1)c1ccc(Br)cc1	?	-22.6%	1.3%	4.8%	-8.0
NC1(C(=O)O)C[C@H](C(=O)O)[C@H](C(=O)O)C1 (stereo partly drawn)	-2.3%	2.4%	-2.3%	.	.
O=C(NCCc1c[nH]c2ccccc12)[C@H]1C[C@@H]1[C@H](NP(=O)(c1ccccc1)c1ccccc1)c1ccccc1	-8.1%	-6.3%	-1.8%	.	.
SMILES	ALDH1A1 inh	HPGD inh	KinaseGlo FLuc	Lamin A splicing	PNC assembly inh
C(=C\c1ccccc1)/CN1CCN(Cc2nc(Cc3ccccc3)no2)CC1	12.6µM*	.	1.0%	?	.
Cc1sc2nc(CN3CCOCC3)nc(N3CCC(C(N)=O)CC3)c2c1C	0.7%	-5.2%	-3.5%	2.9%	44.5
Cc1ccc(C)c(N2CCN(C(=O)CSc3ccsc3[N+](=O)[O-])CC2)c1	11.2µM*	?	4.1%	?	-17.5
O=C(O)[C@@H]1CCCN1Cc1ccc2c(c1)OCO2	-1.8%[13.5 µM]	-10.7%	-3.8%[7.66 µM]	.	.
CCCC1CCc2c(sc(N)c2C(N)=O)C1 (stereo not drawn)	10µM*	-11.8%	-5.9%	-6.8%	-12.7
O=C1C(Cl)=C(NCCN2CCOCC2)C(=O)c2ncccc21	13.8%	-15.6%	-11.2%	.	.

From PubChem BioAssay
